Assay outcomes (PubChem BioAssay)
The list is not random: actives were taken first. Their share in the collection is about 0.44%.
GoLoco inh red – blocks human Gai1 binding to RGS12 GoLoco peptide, red readout. P63096. Gai1:RGS12 GoLoco peptide FP, rhodamine, 10 min. Potency, µM (titrated, usually from 61.6 µM), actives largely listed as inhibitors. 230,000 tested, 0.44% active; active = well fitted inhibition curve with a large enough effect, not every such curve was filed as active; inactive = no such curve, though single readings can be large or run the other way; note: nearly all actives have a fitted effect of over 30% in size
Anesthetic bind – candidate novel general anesthetic via apoferritin binding; P02791; apoferritin/1-aminoanthracene competitive binding, fluorescence; Potency, µM (titrated, usually from 77.5 µM), usual class: inhibitors; 350,000 tested, 0.074% active; note: nearly all actives have a fitted effect of over 20% in size
Target sequence (P02791 2-175 limits assumed): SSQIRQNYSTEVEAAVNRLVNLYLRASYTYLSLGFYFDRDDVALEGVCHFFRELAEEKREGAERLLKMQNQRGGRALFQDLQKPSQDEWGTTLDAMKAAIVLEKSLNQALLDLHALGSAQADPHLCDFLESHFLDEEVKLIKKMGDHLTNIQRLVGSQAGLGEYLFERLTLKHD
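Read-out: endpoint 1-AMA fluorescence, excitation 380 nm and emission 535 nm, after compounds sit 10 min at room temperature with 10 uM horse-spleen apoferritin in 50% saturated 1-AMA/PBS. Values come from four-parameter Hill fits.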
TexasRed fluor – counter-screen for TRb-SRC2 inhibitors: fluorescence interference | TRb/SRC2 Texas Red total fluorescence interference | Potency, µM (doses to about 106 µM) | 280,000 tested, 0.29% active | AID 1479; active = well fitted curve in either direction with a large enough effect; inconclusive = small, poorly fitted or top-dose-only effect
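Flags fluorescent or light-absorbing compounds by total fluorescence, S + 2P, at 555 nm excitation and 632 nm emission. Mixture: 20 nM Texas Red SRC2 peptide, 0.6 uM human TRb LBD, 1 uM T3, 5% DMSO; compound exposure 5 h at ambient temperature.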
ERG Ets-DNA blk – ERG Ets/DNA interaction inhibition; 370,000 tested, 0.028% active; AID 624246; Potency, µM (top dose mostly 76.9 µM), usual class: inhibitors; fluorescence polarization, His-ERG Ets domain / labelled DNA; active = well fitted inhibition curve with a large enough effect in the polarisation, with a control signal flat; inconclusive = small, poorly fitted or top-dose-only effect, or effect the other way, or a change in a side signal; inactive = no such curve, though single readings can be large or run the other way; the % refers to the polarisation;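 note: polarization taken with two DNA probes labelled with fluorescein and Texas red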
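His-tagged ERG Ets domain (1 uM in the protein solution; 300mM KCl, 50mM Tris-HCl, 1mM EDTA, 1mM DTT, pH 7.5) received compound, then a probe mix of 5 nM fluorescein-DNA and 100nM Texas-615-DNA. Fluorescence polarization was read for both dyes.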
TRb-SRC2 inh – inhibitors of human thyroid hormone receptor beta-SRC2 interaction | TRbeta-SRC2 peptide binding, fluorescence polarization; receptor liganded with 1 µM T3 | P10828 | Potency, µM (doses to about 106 µM), most hits filed as inhibitors | 280,000 tested, 0.065% active; note: nearly all actives have a fitted effect of over 50% in size
Target sequence (P10828 whole entry, looked up): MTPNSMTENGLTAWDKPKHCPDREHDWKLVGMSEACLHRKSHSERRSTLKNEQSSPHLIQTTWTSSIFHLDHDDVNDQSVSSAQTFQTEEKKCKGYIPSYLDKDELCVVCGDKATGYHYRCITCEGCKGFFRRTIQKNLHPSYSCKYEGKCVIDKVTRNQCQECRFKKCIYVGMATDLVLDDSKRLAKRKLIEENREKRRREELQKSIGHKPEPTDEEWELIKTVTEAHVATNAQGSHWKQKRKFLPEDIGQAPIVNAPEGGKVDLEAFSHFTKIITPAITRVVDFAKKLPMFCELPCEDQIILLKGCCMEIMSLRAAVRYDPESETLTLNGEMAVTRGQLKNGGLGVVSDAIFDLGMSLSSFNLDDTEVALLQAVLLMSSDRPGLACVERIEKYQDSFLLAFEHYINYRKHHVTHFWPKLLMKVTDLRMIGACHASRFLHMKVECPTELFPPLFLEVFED
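Quantitative HTS by FP: 0.6 uM TRb LBD, 20 nM labeled SRC2 20-mer, 1 uM T3, 5% DMSO; 5 hr ambient incubation; % activity per concentration and potencies from concentration series.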
A number is an active result; i = inactive; ? = inconclusive; nt = no result shown; ! = repeats disagree; [ ] = dose if it differs, or a comment. Unless noted, calls come from the whole dose curve; as a rule, active = well fitted curve in the direction sought with a large enough effect; inconclusive = small, poorly fitted or top-dose-only effect, or another doubt; inactive = no such curve, though single readings can be large; an effect the other way counts as inactive or inconclusive.

SMILES | GoLoco inh red | Anesthetic bind | TexasRed fluor | ERG Ets-DNA blk | TRb-SRC2 inh
CCC1CCCCN1S(=O)(=O)c1ccc(C(=O)N(CCCN(C)C)c2nc3cc4c(cc3s2)OCO4)cc1 (centres undefined) | nt | 56µM | nt | i | nt
Cc1cccc(Nc2ncnc3onc(-c4ccc(F)cc4)c23)c1C | nt | i | nt | i | nt
O=C(NCCCO)Nc1ccc2nc(-c3ccco3)c(-c3ccco3)nc2c1 | i | i | 14µM[quencher] | nt | i
COc1cc(NS(=O)(=O)c2ccc3[nH]c4c(c3c2)CCCC4)cc(OC)c1OC | nt | i | 20µM[quencher] | i | i
O=[N+]([O-])c1cc(/C=N/N2CCOCC2)cs1 | nt | i | nt | 32µM | nt
CC(O)c1n(C)c(Cl)c[n+]1C (centres undefined) | 12.6µM | i | i | i | i
COc1ccc(C(=O)c2ccccc2)cc1 | i | i | i | i | i
O=C1SC(Nc2ccc(Cl)cc2)C(=O)N1Cc1ccccc1 (centres undefined) | nt | ? | 0.0032µM[quencher] | i | i
COC(=O)CCC(=O)OC1(C)C(=O)C=C2C=C(C3CC3)N(c3ccc(OC)cc3)C=C2C1=O (centres undefined) | i[14.2 µM] | nt | i[11.2 µM] | nt | i[11.2 µM]
CCOc1ccccc1NC(=O)COC(=O)Cc1ccsc1 | nt | nt | nt | i | nt
CCCCC(CC)COC(=O)c1ccc(C(=O)OCC(CC)CCCC)cc1 (centres undefined) | nt | nt | i | nt | i
CCc1nc2ccc(C(=O)NCCc3ccc(OC)c(OC)c3)cc2nc1CC | nt | i | i | i | i
COc1cccc2nc(-c3cccs3)nc(NN3C(=O)C=C(C)C3=O)c12 | nt | i | i | nt | i
COc1ccc(C(=S)NCS(=O)(=O)c2ccc(C)cc2)cc1 | i | ? | i | i | i
Cc1ccccc1CN1CCC(CNc2ncnc3onc(-c4ccc(F)cc4)c23)CC1 | nt | i | 0.071µM[quencher] | i | i
CC1=C(C(=O)N2CCOCC2)C(c2cc(C)cs2)NC(=O)N1 (centres undefined) | i | i | 28.2µM[fluorescent] | i | 20µM
COc1ccc(-c2cc(C(F)(F)F)n3nc(C(=O)Nc4cc(C(F)(F)F)ccc4Cl)cc3n2)cc1OC | nt | i | i | i | i
COc1cc(C(=O)O[C@H]2C/C(C)=C/CC/C(C)=C/[C@@H](O)C2C(C)C)ccc1O (some centres undefined) | nt | i | i | nt | i
CCOC(=O)Cc1cc(=O)n2[nH]c(C)c(-c3ccccc3)c2n1 | i | i | 45µM[fluorescent] | ? | ?
CCC1=NN2C(=N)/C(=C\c3ccc(SCc4ccco4)o3)C(=O)N=C2S1 | i | i | ? | i | i
Oc1ccc(/C=N/n2c(COc3ccccc3)n[nH]c2=S)c(O)c1 | nt | i | nt | i | nt
Cc1ccc(C=C2C(=O)c3ccccc3C2=O)s1 | i | ? | 45µM[fluorescent] | ? | ?
CC1CC=CC2C1C(=O)N(Cc1ccccc1)C2c1ccc(F)c(Br)c1 (centres undefined) | nt | i | i | nt | i
COC(=O)c1ccccc1C(=O)O | nt | nt | i | nt | i
CC(C)(C)C(O)/C(=C\c1ccc(Cl)cc1)n1cncn1 (centres undefined) | nt | nt | i | nt | i
SMILES | GoLoco inh red | Anesthetic bind | TexasRed fluor | ERG Ets-DNA blk | TRb-SRC2 inh
N#C/C(=C/C1=C(N2CCOCC2)C(=C/c2ccccc2)/CC1)C(=O)Nc1ccccc1F | nt | nt | nt | i | nt
CCc1ccc(CN(C(=O)Nc2cccc(Cl)c2)c2ccccn2)cc1 | nt | i | 355µM[quencher] | i | i
Cc1ccc(C)c(NC(=O)C(c2ccccc2)N2Cc3ccccc3C2=O)c1 (centres undefined) | nt | i | 100µM[quencher] | i | i
COc1cc(O)cc(O)c1 | nt | nt | i | nt | i
O=P1(O)OP(=O)(O)OP(=O)(O)O1.[Al] | nt | i | i | nt | i
COC(=O)C#CC(=O)OC | nt | i | i | nt | i
CN(C)Cc1cc(O)c(CN(C)C)cc1O | 3.98µM | i | ? | i | i
CC(C)(O)[C@@H]1CCC[N+]2(C)CCCC[C@H]12 (some centres undefined) | i | nt | i | nt | i
CCOc1ccccc1-c1nnc2n1N=C(c1ccccc1OC)CS2 | nt | i | i | nt | i
CCCCCCCCCCCCCCCC[n+]1cccc(C(=O)N(CC)CC)c1 | i | 16µM | i | i | i
COC(=O)c1ccc(NC(=O)C(C)Sc2nc(=O)cc(N)n2CCc2ccccc2)cc1 (centres undefined) | nt | i | 18µM[quencher] | i | i
C[N+](C)(C)C/C=C1/COCO1 | 10µM | i | i | i | i
CCc1ccc(CN2CCCC(C(=O)Nc3ccccc3-c3ccc(OC)cc3)C2)o1 (centres undefined) | nt | i | nt | 32µM | nt
COc1ccc(Cn2ccnc2SCC(=O)NC2CCCC2)cc1 | nt | 35µM | i | i | i
COc1ccc(-c2cc(C(F)(F)F)n3nc(C(=O)Nc4cccc(Cl)c4Cl)cc3n2)cc1OC | nt | i | 0.0355µM[quencher] | i | i
O=c1[nH]ncc2ccccc12 | i | nt | i | nt | i
O=C1c2ccccc2C(=O)N1CCC1=CCCCC1 | i | 22µM | i | i | i
N[C@H](Cc1ccc(O)c(O)c1)C(=O)O | i | nt | 28.2µM![quencher] | nt | i
Cc1ccc(S(=O)(=O)CNC(=S)c2ccc3ccccc3c2)cc1 | i | 25µM | i | i | i
C[n+]1cccc(C(=O)NCC2CCCO2)c1 (centres undefined) | 1.78µM | i | i | i | i
CCOC(=O)c1c(NC(=O)Cc2coc3cc(C)cc(C)c23)sc2c1CCC2 | nt | i | 0.025µM[quencher] | i | ?
C=Cc1c(C)/c2[n-]/c1=C\c1[n-]c(c(CC)c1C)/C=c1\[n-]c3c(c1C)C(=O)C(C(=O)[O-])C=3c1[n-]c(c(C)c1CCC(=O)[O-])\C=2.[Cu].[Na+].[Na+] (centres undefined) | i | ? | 25µM[quencher] | nt | 45µM
C[n+]1ccccc1N1CCN(c2ccccc2Cl)CC1 | 12.6µM | i | i | i | i
COC(=O)c1cccc(C)c1S(=O)(=O)NC(=O)Nc1nc(OCC(F)(F)F)nc(N(C)C)n1 | nt | nt | i | nt | i
COc1cc(CNC(C)c2ccccc2)cc(Br)c1OCc1ccccc1 (centres undefined) | nt | i | nt | i | nt
Nc1cc([N+](=O)[O-])ccc1Nc1ccccc1 | i | 16µM | i | i | i
